These results are taken from PubChem BioAssay AID1986 (Sanford-Burnham Center for Chemical Genomics, 2009).

The experiment can be described thus: inhibitors of HIV fusion peptide binding, primary screen, biochemical, uHTS, fluorescence dequenching (AID 1986). As to conditions: cell-free peptide binding, 30 min, stronger effect = higher value.
The mark [1] stands for this setting: measured here: repeat confirmation average inhibition, at 18.6 µM.

The whole screen tested about 290,000 compounds, of which about 890 (0.31%) were called active. No stated cut-off is given here; in the data, active means inhibition mostly above about 52% (no sharp cut-off); inactive means mostly below about 76%. For the sample, actives were picked, then their nearest neighbours and some compounds at random.

As usually defined, the inhibition is the change of the read-out against control, counted positive when it falls.

As for `CCOCCCNC(=O)/C(C#N)=C/c1ccc(C)o1`, where the note is “at 20 µM”, the inhibition was -0.3% (inactive).
On the same count and under the same terms, the same measure for `COc1ccccc1/C=C/C=C1\Oc2c(ccc(O)c2CN2CCN(CCO)CC2)C1=O`: 122% (active).
In the case of `O=C(CCCSc1ccccc1)Nc1nc(-c2ccco2)c(-c2ccco2)s1`, the inhibition by setting is: (at 20 µM) 58.7% (inactive); under setting [1], 2.6%.
Consider `COc1cccc(/C=c2\s/c(=C/C(=O)c3ccc(C)cc3)[nH]c2=O)c1OC`, for which the inhibition (at 20 µM) is 4.7% (inactive).
The same measure, in the same setting: the same measure for `COCCn1c(SCc2cc(C(C)=O)ccc2OC)nc2cc(Cl)ccc2c1=O`: -2.4% (inactive); for `Cc1[nH]c(=O)[nH]c(=O)c1S(=O)(=O)N1CCCC(C(=O)NCCC2=CCCCC2)C1` (stereo unspecified): 0.7% (inactive).
Same read-out and setting: the same measure for `O=C(NC(=S)NC1CCSC1=O)c1ccc([N+](=O)[O-])cc1` (stereo unspecified): -1.4% (inactive).
The same measure, in the same setting: the same measure for `Cc1[nH]n(-c2ncc(-c3ccc(Cl)cc3)s2)c(=O)c1C(c1ccc(Cl)cc1)C(C#N)C#N` (stereo unspecified): 48.5% (inactive); for `O=C(O)CCCCCN1C(=O)/C(=C/c2ccncc2)SC1=S`: 9.2% (inactive); for `Cc1ccc(CNS(=O)(=O)c2ccc(F)c(F)c2)n1C`: -1.8% (inactive).
On to `CCN(CC)c1ccc2cc(/C(N)=N/NC(=O)c3cccs3)c(=O)oc2c1`, for which the inhibition is 99.5% (active) (at 20 µM) and 53.8% under setting [1].
For the molecule `O=C(Cc1cccs1)N/N=C/c1ccco1`, under “at 20 µM”, the inhibition was 5% (inactive).
`COc1cc(C(=O)Nc2nc(-c3cc(C)ccc3C)c(C)s2)ccc1OCC(=O)Nc1ccc(F)cc1`: the inhibition (at 20 µM) is -1% (inactive).
The same measure, in the same setting: the same measure for `O=C1N=C(N2CCN(c3ccccc3)CC2)S/C1=C/c1ccco1`: -1.8% (inactive).
Still for that read-out and setting: the same measure for `COc1ccc(C(=O)C2CCCN(C(=O)c3csc(C(C)=O)c3)C2)c(C)c1` (stereo unspecified): 1.4% (inactive); for `Cc1nnc(SCC(=O)N2CCN(c3ccccc3)CC2)n(N)c1=O`: 0.4% (inactive).
In the case of `CCOC(=O)c1c(NC(=O)N/N=C/c2ccc(O)c(OC)c2)sc(C(C)=O)c1C`, the inhibition (at 20 µM) is -2.2% (inactive).
Take `COC(=O)CCCC1=CC2=CC(=O)C(C)(OC(=O)C3CCCC3)C(=O)C2=CO1` (stereo unspecified): the inhibition reads like this: (at 20 µM) 52.5% (inactive); under setting [1], 24.7%.
On to `CCc1cccc(NC(=O)CCS(=O)(=O)c2cc3c(cc2C)NC(=O)CO3)c1`, for which the inhibition (at 20 µM) was 0.8% (inactive).
The same measure, in the same setting: the same measure for `Cc1ccc(-n2nnc(-c3cc4ccccc4nc3Cl)n2)cc1`: 0.2% (inactive).
On to `CC(C(=O)N1CCN(C(=O)c2ccco2)CC1)n1sc2ccccc2c1=O` (stereo unspecified), for which the inhibition (at 20 µM) is 1.6% (inactive).
Still for that read-out and setting: the same measure for `CN1CCN(C(=O)CCN2C(=O)c3ccccc3C2=O)CC1`: -0.4% (inactive).
For `Cc1ccc(C(=O)NN2C(=O)/C(=C/c3cn(C)c4ccccc34)SC2=S)cc1`, the inhibition is, setting by setting: (at 20 µM) 86.9% (active); under setting [1], 91.3%.
Take `CCOCCCNC(=O)c1cc2c(=O)n3cccc(C)c3nc2s1`: the inhibition (at 20 µM) is -1.3% (inactive).
On the same count and under the same terms, the value for `COc1ccc(/C=N\NC(=O)c2ccccc2Br)cc1COc1c(F)c(F)cc(F)c1F` was 0.6% (inactive); that for `COc1cc(N2CCCC2)c(OC)cc1/C=C(/C#N)c1ccc(F)cc1` was 15.6% (inactive).
On to `CCCCC[C@H](O)/C=C/[C@H]1C=CC(=O)[C@@H]1C/C=C\CCCC(=O)O`, for which the inhibition (at 20 µM) was 52.4% (active).
